The supplement of paper PMC5662767
Where a name gives a salt, the structure may show the parent alone.

Tested on: Drosophila S2 cl14 SmoIP sensor cells
Experiment: normalized SmoIP GFP fluorescence (untreated unstimulated = 0%, untreated Hh-stimulated = 100%); higher = more Smo activation sensor fluorescence
Conditions: compound concentration: 2 uM, 24 h
[1] = stimulation: Hh conditioned medium (+Hh)
[2] = stimulation: mock conditioned medium (-Hh)
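Further: flow cytometry read-out as median GFP intensity of gated cells, compounds added 30 min before Hh-conditioned or mock medium, mock-treated cells serving as unstimulated baseline.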

Row | SMILES | normalized SmoIP GFP fluorescence [1] [%] | normalized SmoIP GFP fluorescence [2] [%]
1 | CC(C)(O)[C@H]1CC[C@@](C)([C@H]2[C@@H](O)C[C@@]3(C)[C@@H]4C[C@H](O[C@@H]5O[C@H](CO)[C@@H](O)[C@H](O)[C@H]5O)[C@H]5C(C)(C)[C@@H](O[C@@H]6OC[C@@H](O)[C@H](O)[C@H]6O)CC[C@@]56C[C@@]46CC[C@]23C)O1 [astragaloside-a] | 120 | -16.8
2 | CNC(=O)c1ccc(-c2cnc3ncc(Cc4ccc5ncccc5c4)n3n2)cc1F | 107 | -1.34
3 | CN1CC2c3ccccc3Oc3ccc(Cl)cc3C2C1 (centres undefined) [Asenapine] | 115 | 4.58
4 | O=C1NC(=O)/C(=C/c2ccc(-c3ccc(F)cc3O)o2)S1 | 99.3 | 0.588
5 | Nc1cccc(-c2cc3c(Oc4cccc(O)c4)ncnc3[nH]2)c1 | 96.5 | 0.812
6 | O=C(CCCCCN1C(=O)c2cccc3cccc(c23)C1=O)NO [scriptaid] | 163 | 10.9
7 | Nc1cccc2c1C(=O)N(C1CCC(=O)NC1=O)C2=O (centres undefined) [Pomalidomide(CC-4047)] | 103 | 10.4
8 | Nc1ccn([C@H]2CC[C@@H](CO)O2)c(=O)n1 [Zalcitabine] | 114 | -12.4
9 | CC(=O)N[C@@H](CS)C(=O)O [Acetylcysteine] | 111 | 1.57
10 | N=C(N)NC(=N)NCCc1ccccc1 [Phenformin-hydrochloride] | 151 | -9.04
11 | CNCCCC12CCC(c3ccccc31)c1ccccc12 [Maprotiline-hydrochloride] | 123 | -0.116
12 | C=CC(=O)Nc1ccc2ncnc(Nc3cccc(Br)c3)c2c1 | 125 | -0.662
13 | COc1cc(F)c(C(C)C)cc1-c1ccc(C(F)(F)F)cc1CN1C(=O)O[C@H](c2cc(C(F)(F)F)cc(C(F)(F)F)c2)[C@@H]1C [anacetrapib-mk-0859] | 146 | -8.59
14 | O=C(NC1CCOCC1)c1ccc(-c2cc(-c3c[nH]nc3-c3ccccn3)ccn2)cc1 | 168 | -1.38
15 | CCc1cc2c(cc1N1CCC(N3CCOCC3)CC1)C(C)(C)c1[nH]c3cc(C#N)ccc3c1C2=O | 148 | 8.36
16 | CCOc1cc2ncc(C#N)c(Nc3ccc(OCc4ccccn4)c(Cl)c3)c2cc1NC(=O)/C=C/CN(C)C [Neratinib(HKI-272)] | 105 | -15.6

Row | SMILES | normalized SmoIP GFP fluorescence [1] [%] | normalized SmoIP GFP fluorescence [2] [%]
17 | N#Cc1ccc2[nH]c(O)c(-c3ccc(CN4CCOCC4)cn3)c2c1 | 108 | -4.35
18 | O=C1Nc2ccccc2/C1=C1/Nc2ccccc2C1=O [Indirubin] | 127 | -11.4
19 | Cn1cnc2c(F)c(Nc3ccc(Br)cc3Cl)c(C(=O)NOCCO)cc21 | 126 | 42.9
20 | COc1cc(NC(=O)c2ccccn2)ccc1Cl | 105 | -1.74
21 | C[C@@H]1C(=O)O[C@H]2C[C@@]34[C@H]5C[C@@H](C(C)(C)C)[C@]36[C@@H](OC(=O)[C@@H]6O)O[C@@]4(C(=O)O5)[C@]21O [ginkgolide-a] | 99.5 | -2.08
22 | C=CCn1c(=O)c2cnc(Nc3ccc(N4CCN(C)CC4)cc3)nc2n1-c1cccc(C(C)(C)O)n1 | 58.7 | -13.9
23 | CC(=O)c1c(C)c2cnc(Nc3ccc(N4CCNCC4)cn3)nc2n(C2CCCC2)c1=O | 150 | 3.72
24 | CC1CCN(CC[C@H]2CCCN2S(=O)(=O)c2cccc(O)c2)CC1 | 108 | 1.21
25 | CN(c1ncccc1CNc1nc(Nc2ccc3c(c2)CC(=O)N3)ncc1C(F)(F)F)S(C)(=O)=O | 196 | 39.3
26 | N#CC[C@H](C1CCCC1)n1cc(-c2ncnc3[nH]ccc23)cn1 | 112 | 1.03
27 | Nc1nc(N)nc(-c2cc(Cl)ccc2Cl)n1 [Irsogladine-maleate] | 140 | -3.9
28 | C#C[C@]1(OC(C)=O)CC[C@H]2[C@@H]3CCC4=C[C@@H](OC(C)=O)CC[C@@H]4[C@H]3CC[C@@]21C [ethynodiol-diacetate] | 100 | -1.63
29 | C[C@H](NC(=O)Cc1cc(F)cc(F)c1)C(=O)N[C@H](C(=O)OC(C)(C)C)c1ccccc1 | 146 | 4.93
30 | CNC(=O)c1cc(Oc2ccc(NC(=O)Nc3ccc(Cl)c(C(F)(F)F)c3)cc2)ccn1 [Sorafenib-Tosylate] | 112 | 47.1
31 | CC[C@H](C)C(=O)O[C@@H]1C[C@@H](C)C=C2C=C[C@H](C)[C@@H](CC[C@@H]3C[C@@H](O)CC(=O)O3)[C@H]21 [lovastatin-mevacor] | 123 | -14.7
32 | CN1[C@@H]2CC[C@H]1C[C@@H](OC(=O)c1c[nH]c3ccccc13)C2 [Tropisetron-hydrochloride] | 116 | -14.9
